Compounds without any hit were thinned out: in the full panel of roughly 83,000, 20% have a hit.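 Cell lines were cultured in 96-well plates, exposed to a single compound concentration, and assessed for percent growth 48 hours later.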 Values without a mark were called inactive. Activity calls are given as the source filed them.
tested on: OVCAR-8 ovarian; assay: NCI-60 one-dose screen, 48 h (100 = growth as untreated, 0 = no growth, -100 = all killed); conditions: 10 µM unless noted
Description: Growth inhibition of the OVCAR-8 human tumor cell line is measured as a screen for anti-cancer activity. Cells are grown in 96 well plates and exposed to the test compound for 48 hours. Compounds are tested at a single concentration, which is 10^-5 M for most compounds. The reported endpoint is percent growth (GI% or GIPRCNT), where numbers from 0 - 100% represent growth inhibition, and numbers from -100% - 0 represent cell death. For example, a value of 40 represents 60% growth inhibition. A value of 0 means no net growth occurred over the course of the experiment. A value of -40 indicates 40% of cells at the beginning of the experiment died by the end of the experiment. A value of -100 means all cells are dead at the end of the experiment.
NCI-60 Human Tumor Cell Lines Screen was performed using the standard one-dose NCI protocol, which is described in more detail at https://dtp.cancer.gov/discovery_development/nci-60/default.htm.
Compounds with GIPRCNT values below 10 were considered active. Activity score was based on GIPRCNT using the following formula: […]
Score is 0 for GIPRCNT values of 100 or above, 50 for GIPRCNT values of 0, and 100 for GIPRCNT values of -100.

| Structure (SMILES) | growth |
| --- | --- |
| CC(C)(C)n1cc(-c2ccnc(NCCNS(=O)(=O)c3ccc(F)cc3)c2)c(-c2cccc(O)c2)n1 | 62.4% |
| COc1cc(-c2nn(-c3cccc(NC(=O)Nc4ccc(Cl)c(Cl)c4)c3)cc2-c2ccncc2)ccc1Cl | -17.2% (active) |
| CN1C(=O)N(C)C2C1NN=c1s/c(=C\C=C\c3ccccc3)c(=O)n12 (stereo not given) | 79.7% |
| CC(C)(C)n1cc(-c2ccnc(NCCNS(=O)(=O)c3ccc(C(F)(F)F)cc3)c2)c(-c2cccc(O)c2)n1 | 58.5% |
| Cc1ccc2[nH]c(=O)c3c(c2c1)Oc1ncn2nc(-c4ccco4)nc2c1C3c1ccc(Cl)cc1 (stereo not given) | 93.4% |
| NC1=NC(SCc2ccccc2CCl)c2ncn(Cc3ccccc3CCl)c2N1 (stereo not given) | 22.8% |
| CC(NNC(C)c1ccccc1)c1ccccc1 (stereo not given) | 115% |
| O=[N+]([O-])c1cnc(Sc2ccncn2)s1 | 73.3% |
| CC(C)OC(=O)N1CCOCC1 | 95.6% |
| COC(=O)c1nc(-c2ccccc2)oc1S(=O)(=O)N1CCN(c2cccc(Cl)c2)CC1 | 76.3% |
| Fc1ccc(CNCCNc2ncnc3c2cnn3-c2ccccc2)cc1 | 88% |
| COc1ccc(/C=N\NC(=O)CN2CCN(c3cc4c(cc3F)c(=O)c(C(=O)N/N=C/c3ccc(OC)c(OC)c3)cn4C3CC3)CC2)cc1OC | 13.3% |
| N[C@H]1CN(C(=O)c2cc3cc(Br)c(F)c(F)c3[nH]2)C[C@@H]1O | 100% |
| COc1ccc(-c2cc(-c3ccccc3)nc(SCCCC(=O)NO)n2)cc1OC | 5.05% (active) |
| O=C(Nc1ccncc1)C(=O)c1cn(S(=O)(=O)c2ccc(Cl)cc2)c2ccccc12 | 42.5% |
| COc1ccccc1CNCCCN1C(=O)c2ccc3c4c(ccc(c24)C1=O)C(=O)N(CCCNCCCCNCCCN)C3=O | 4.19% (active) |
| COc1cc(-c2nn(-c3cccc(NC(=O)c4ccc(N5CCOCC5)c(C(F)(F)F)c4)c3)cc2-c2ccncc2)ccc1Cl | 5.23% (active) |
| Cc1[nH]c2ccc(F)cc2c1CCNC(=O)C1CCN(C(=O)c2ccccc2)C1 (stereo not given) | 101% [25 µM] |
| Nc1nc(-c2ccccc2)c(CCCOc2ccc(NC(=O)CBr)cc2)c(=O)[nH]1 | 98.3% |
| Cc1ccc(S(=O)(=O)/C(=C\c2ccc(Cl)cc2)C(=O)c2ccccc2)cc1 | 107% |

| Structure (SMILES) | growth |
| --- | --- |
| O=C(O)/C=C/C(=O)c1ccc(Cl)cc1 | 95.9% |
| O=C(Nc1ccc2c(c1)OCCO2)C(=O)c1c[nH]c2ccccc12 | 53.5% |
| COc1ccc(C2NN=C3c4ccccc4CCC32)cc1 (stereo not given) | 80.4% |
| CC12CCC3C4(C)COC(c5ccccc5Cl)OC4CCC3(C)C1CC(C1=CCOC1=O)O2 (stereo not given) | 65.1% |
| S=C(S)NCCc1c[nH]c2ccccc12 | 95.9% |
| CC(C)(C)NCCC(O)c1cc2c(Cl)cc(Cl)cc2c2cc(C(F)(F)F)ccc12 (stereo not given) | -81.1% (active) |
| O=S(=O)(NCCNc1nccc(-c2c(-c3ccc(O)cc3)nc3sccn23)n1)c1cccc2ccccc12 | 95.4% |
| O=[N+]([O-])c1ccc(/C=C/C2(CCl)OCCO2)cc1 | 82.4% |
| O=C(Nc1ccncc1)C(=O)c1cn(S(=O)(=O)c2ccccc2F)c2ccccc12 | 35.2% |
| COc1ccc(-n2c(=S)sc3c(Cl)nc(C)nc32)c(OC)c1 | 0.172% (active) |
| CCOC(=O)c1ccc(NC(=O)N2CC(C)OC(C)C2)cc1 (stereo not given) | 101% |
| O=[N+]([O-])c1cccc(-c2nc3sccn3c2-c2ccnc(NCCCNS(=O)(=O)c3ccc(C(F)(F)F)cc3)n2)c1 | 22.3% |
| COc1cc(Nc2ncccc2C(=O)NCc2cn(Cc3cccc(Oc4ccccc4)c3)nn2)cc(OC)c1 | 53.9% |
| COc1cc(-c2nn(-c3cccc(NC(=O)Nc4cccc(C(F)(F)F)c4)c3)cc2-c2ccncc2)ccc1Cl | -36.2% (active) |
| CCOC(=O)CN1/C(=N/c2sc3c(c2C(=O)OCC)CCN(C(=O)OCC)C3)SC(=O)/C1=C\C(=O)OC | 75.2% |
| c1ccc(Nc2nc(Nc3ccccc3)nc(Nc3ccccc3)n2)cc1 | 92.2% |
| C=COC(=O)CCCCCCCCC | 101% |
| S=c1[nH]nc(-c2cc3ccc2CCc2ccc(cc2)CC3)n1C1CC1 | 107% |
| CCCCN(CCCC)C(=N)c1ccnc2ccccc12 | 110% |
| C/C(=C\c1ccc(OCC(=O)O)c(Cl)c1Cl)[N+](=O)[O-] | 93.7% |

Reference: PubChem BioAssay (NCI)
